Only some compounds are listed: those with a hit (about 27% of all), similar ones and a draw of the others.
CYP2C19 inh: blocks human cytochrome P450 2C19; 96,000 tested, 21% active; inhibition, % at 5 µM; CYP2C19 Supersomes, luciferin-H EGE luminescence, 30 min; P33261;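 active = CYP2C19 inhibition above a set limit at 5 µM in the primary screen, cut at about 50% in these data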;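 note: plate controls were negative control wells for no effect and 2.5 mM tranylcypromine positive control for full effect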
CYP2C9 inh: inhibitors of human CYP2C9 | P11712 | CYP2C9 Supersomes, luciferin-H conversion, luminescence | inhibition, % at 5 µM | 96,000 tested, 20% active | AID 777;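 active = blocking of liver enzyme CYP2C9 beyond about 50% at 5 µM, limit read from the data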
CYP2C9 act: increases human cytochrome P450 2C9 activity; P11712; recombinant CYP2C9, luciferin-H conversion, luminescence; stronger effect = higher value; factor 1 = untreated enzyme, 0 = blocked; activation factor at 5 µM; 96,000 tested, 1.4% active; AID 1024;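 active = activation factor of 2 or more for CYP2C9 at a 5 µM dose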;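 note: 0 = sulfaphenazole-blocked wells and 1 = vehicle-only wells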
CYP2C19 act: activators of human cytochrome P450 2C19. activation factor at 5 µM. P33261. recombinant CYP2C19, luciferin-H EGE luminescence; stronger effect = higher value; 0 = fully inhibited enzyme, 1 = untreated enzyme. 96,000 tested, under 10 active;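 active = activation factor of at least 2 at 5 µM in the primary screen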;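 note: 0 = wells with 2.5 mM tranylcypromine and 1 = vehicle-only wells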
Cav3 T inh: blocks human Cav3.2 T-type calcium channel; B-score at 10 µM; 100,000 tested, 4% active; Cav3.2-expressing cells, Fluo-4 calcium fluorescence FDSS; stronger effect = lower value; AID 449739; O95180;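 active = single-dose well whose peak fluorescence ratio is a statistical outlier from its plate by either plate-standardised score or position-corrected B-score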
Starred values were filed as active, the others as inactive; nt = no result shown.

SMILES | CYP2C19 inh | CYP2C9 inh | CYP2C9 act | CYP2C19 act | Cav3 T inh
COc1ccc(C2OC(=O)c3ccccc3S2)cc1 (stereo not drawn) | 30 | 3 | 1 | 0.7 | -0.94
COC(=O)CSc1nnc(CSc2nc(C)cc(C)n2)n1Cc1ccco1 | 45 | 14 | 0.9 | 0.5 | 0.025
Cc1ccc(S(=O)(=O)N2CCOCC2)c(C)c1-n1cnnn1 | -9 | -198 | 3* | 1.1 | 0.48
COc1ccc(S(=O)(=O)N(C)CC(=O)N2CCC(C)CC2)cc1Cl | 7 | -155 | 2.5* | 0.9 | 1
Cc1ccc(C(C(=O)NCc2ccco2)N(CCc2ccccc2)C(=O)Cn2nnc3ccccc32)o1 (stereo not drawn) | 14 | 11 | 0.9 | 0.9 | -5.6*
CC1(C)C2CCC1(C)C(NC(=O)CCN1CCCCC1)C2 (stereo not drawn) | 28 | 62* | 0.4 | 0.7 | -0.68
CN(C)c1ccc(-n2cc3c(=O)n(C)c(=O)n(C)c3c2)cc1 | 46 | 76* | 0.2 | 0.5 | 1.4
CC(C)Oc1ccc(Cl)cc1Nc1nc(NCCO)nc(N2CCCC2)n1 | nt | nt | nt | nt | 1
O=C(NCCc1ccccc1)c1ccc(Br)o1 | 51* | 1 | 1 | 0.5 | 1.6
O=C(c1ccc(Br)o1)N1CCN(c2ccc(F)cc2)CC1 | 95* | 24 | 0.8 | 0.1 | -0.4
CCOC(=O)N1CCN(Cc2nc3c(c(=O)[nH]c(=O)n3C)n2Cc2cc(C)ccc2C)CC1 | 28 | 72* | 0.3 | 0.7 | 1.3
Cc1onc(-c2c(F)cccc2Cl)c1C(=O)OCn1nnc2ccccc2c1=O | nt | nt | nt | nt | -1.8
C#CCNC(=O)C1=C[C@H](c2ccc3c(c2)OCO3)C[C@H](OCc2ccc(CO)cc2)O1 | nt | nt | nt | nt | -0.81
c1csc(C(c2nnnn2C2CCCCC2)N2CCN(c3nc4ccccc4s3)CC2)c1 (stereo not drawn) | nt | nt | nt | nt | -3.8*
O=c1c(-c2nnc(SCc3ccc(Cl)cc3Cl)o2)cccn1Cc1ccccc1 | 76* | 66* | 0.3 | 0.2 | -2.2
CC(=O)N(Cc1cc2ccc(C)c(C)c2n2nnnc12)C1CCCC1 | 1 | 33 | 0.7 | 1 | nt
Cc1cccnc1Nc1nc(-c2ccc(O)cc2)cs1 | 88* | 63* | 0.4 | 0.1 | -0.42
CCCSc1nnc2nc3c(nn12)c1ccccc1n3C | -3 | 2 | 1 | 1 | nt
CS(=O)(=O)N(CC(=O)NCc1ccccc1)Cc1ccc(Cl)cc1 | 33 | 0 | 1 | 0.7 | -1
CCOc1ccc(S(=O)(=O)Nc2ccc(F)cc2)c(C)c1C | 100* | 100* | 0 | 0 | -4.7*
CC(C)CCNC(=O)C(c1ccco1)N(Cc1cccs1)C(=O)Cn1nnc2ccccc21 (stereo not drawn) | 73* | 59* | 0.4 | 0.3 | -4.7*
Cc1ccc(C)c(N=C2CCCN2Cc2ccccc2)c1C#N | nt | nt | nt | nt | -3.6
O=C1CN(C(=O)c2ccc(Br)o2)C(c2ccc(F)cc2)c2cc(Cl)ccc2N1 (stereo not drawn) | 36 | 73* | 0.3 | 0.6 | -6.8*
Cc1ccc(S(=O)(=O)Nc2cc(Cl)c(O)cc2C)cc1 | 98* | -127 | 2.3* | 0 | -0.32
CCOC(=O)CC1C(=O)NCCN1C(=O)c1cccc(C(F)(F)F)c1 (stereo not drawn) | -7 | 3 | 1 | 1.1 | 0.74
SMILES | CYP2C19 inh | CYP2C9 inh | CYP2C9 act | CYP2C19 act | Cav3 T inh
O=C(CN1NS(=O)(=O)c2ccccc2C1=O)Nc1ccccc1OC(F)F | 13 | 34 | 0.7 | 0.9 | -0.15
CC(=O)N1CCN(C(=S)c2ccc([N+](=O)[O-])cc2)CC1 | 51* | 2 | 1 | 0.5 | 0.27
COc1cccc(C2c3c(oc4ccc(Cl)cc4c3=O)C(=O)N2c2cc(C)on2)c1OC (stereo not drawn) | 26 | 29 | 0.7 | 0.7 | -2
Cn1c(NC(=O)C(C)(C)Oc2ccc(Cl)cc2)cc(=O)n(C)c1=O | 98* | 25 | 0.8 | 0 | -0.022
C#CCOC(=O)Nc1cccn(Cc2c(Cl)cccc2Cl)c1=O | 65* | -97 | 2* | 0.3 | -2
COc1ccc2c(c1)[nH]c1c(=O)n(CCN3CCCC3)cnc12 | 6 | -6 | 1.1 | 0.9 | 0.87
CN(C)c1ccc(/C=C/C(O)=C2/C(=O)N(C)C3(C)CC2c2ccccc2O3)cc1 (stereo not drawn) | 40 | 43 | 0.6 | 0.6 | -6.2*
O=C(CCCCCN1C(=O)CCC1=O)Nc1ccc2c(c1)OCCO2 | 10 | 26 | 0.7 | 0.9 | 0.16
O=C1c2[nH]nc(-c3ccccc3O)c2C(c2ccccc2)N1Cc1ccco1 (stereo not drawn) | 9 | 9 | 0.9 | 0.9 | -3.4
CC1CN(S(=O)(=O)c2cccc(C(=O)NCCCn3ccnc3)c2)CC(C)O1 (stereo not drawn) | 9 | 63* | 0.4 | 0.9 | 0.56
COc1ccc(OC)c(S(=O)(=O)N(C)CC(=O)N2CCN(c3ccc(F)cc3)CC2)c1 | 20 | 47 | 0.5 | 0.8 | 1.4
COc1ccc(CN(C)C2CCCCC2)cc1 | 64* | -29 | 1.3 | 0.4 | 0.86
CCCCC(=O)Nc1ccc2oc(-c3ccncc3)nc2c1 | 58* | 63* | 0.4 | 0.4 | -0.0055
COC(=O)NC(NC(=S)Nc1ccc([N+](=O)[O-])cc1)C(Cl)(Cl)Cl (stereo not drawn) | nt | nt | nt | nt | -2
COc1cc(C)nc(NS(=O)(=O)c2ccc(C)cc2)n1 | 17 | 10 | 0.9 | 0.8 | 0.46
CCOC(=O)c1cc(C#N)c(SCC(=O)c2cc(C#N)c(SC)nc2C)nc1C | 45 | 99* | 0 | 0.5 | nt
Cc1cc(-c2cc(C(=O)Nc3ccccc3)on2)nc(NC2CCCC2)n1 | nt | nt | nt | nt | -1.6
O=C1c2cccc3cccc(c23)C(=O)N1c1nncs1 | 4 | -14 | 1.1 | 1 | -0.064
CCOc1cccc(Oc2ccc(C(F)(F)F)cn2)c1 | -13 | -11 | 1.1 | 1.1 | nt
O=C(CCCc1c[nH]c2ccccc12)NCc1ccc2c(c1)OCO2 | 83* | 51* | 0.5 | 0.2 | -10*
CC1(C)NC(=O)N(CC(=O)Nc2nc(-c3ccc(F)cc3)cs2)C1=O | 0 | -64 | 1.6 | 1 | nt
CCCCn1c(=O)[nH]c(=O)c2c1nc(COC(=O)c1c(C)noc1C)n2CCC | 68* | 97* | 0 | 0.3 | 0.36
N#C/C(=C\c1ccc[nH]1)C(=O)NC1CC1 | -16 | -35 | 1.4 | 1.2 | 0.49
CC1CC(C)CN(C(=O)c2ccc3c(c2)N(Cc2ccccc2)CCS3)C1 (stereo not drawn) | 34 | 11 | 0.9 | 0.7 | -7.7*
CCN1CCN(C(c2ccccc2F)c2nnnn2Cc2ccc3c(c2)OCO3)CC1 (stereo not drawn) | 30 | 11 | 0.9 | 0.7 | 1.3
C=CCN=C(NC#N)SCC(=O)NCc1ccccc1 | 51* | 17 | 0.8 | 0.5 | 0.57
O=C(c1cccc(N2C(=O)C3CC=CCC3C2=O)c1)N1CCCCCC1 (stereo not drawn) | nt | nt | nt | nt | 1.1
COc1cccc(/C=N/Nc2snc(SC)c2C#N)c1 | 30 | 66* | 0.3 | 0.7 | -0.38

Compound activity deposited in PubChem by several laboratories.
